In the antibiotic and cytotoxicity screens of Wong et al. (2023):
Out of some 39,000 compounds screened, about 3,300 (8.5%) were called active. The list comes from a sample in which actives are over-represented; it also holds similar structures and randomly drawn compounds.

system: HepG2; test: cytotoxicity call (relative viability < 0.9); conditions: 10 µM

| Structure (SMILES) | cytotoxicity call |
| --- | --- |
| [N-]=[N+]=NCc1ccccc1C[C@]1(C(=O)NC[C@@H](O)CO)N=C(c2ccc(OCCCO)cc2)O[C@H]1c1ccccc1 | inactive |
| C[C@H](CO)N1C[C@H](C)[C@H](CN(C)Cc2ccc(C(F)(F)F)cc2)OCCCC[C@H](C)Oc2ccc(NC(=O)Nc3ccccc3)cc2C1=O | active |
| Cc1ccc(OC[C@@H](O)CN)c(C)c1 | inactive |
| Cc1ccc(S(=O)(=O)Nc2ccc3c(c2)C(=O)N([C@@H](C)CO)C[C@H](C)[C@H](CN(C)Cc2ccc(C(F)(F)F)cc2)OCCCC[C@H](C)O3)cc1 | inactive |
| O=C(C[C@H]1CC[C@H]2[C@@H](COC[C@@H](O)CN2S(=O)(=O)c2cccc(F)c2)O1)NCCCN1CCOCC1 | inactive |
| Cc1noc(C)c1NC(=O)Nc1ccc2c(c1)C(=O)N([C@H](C)CO)C[C@@H](C)[C@H](CN(C)Cc1ccncc1)OCCCC[C@H](C)O2 | inactive |
| Cc1ccc(S(=O)(=O)Nc2ccc3c(c2)C(=O)N([C@@H](C)CO)C[C@@H](C)[C@H](CN(C)C(=O)NC2CCCCC2)OCCCC[C@H](C)O3)cc1 | inactive |
| Cc1ccc(S(=O)(=O)Nc2ccc3c(c2)C(=O)N([C@H](C)CO)C[C@H](C)[C@@H](CN(C)Cc2ccc(-c4ccccc4)cc2)O3)cc1 | inactive |
| CO[C@H]1CN(C)C(=O)c2ccc(NC(=O)NC(C)C)cc2OC[C@H](C)N(Cc2ccc(-c3ccccn3)cc2)C[C@@H]1C | inactive |
| C[C@H]1CCCCO[C@H](CN(C)C(=O)Nc2ccc3c(c2)OCO3)[C@@H](C)CN([C@@H](C)CO)C(=O)c2cc(NS(=O)(=O)c3cccs3)ccc2O1 | inactive |
| Cc1noc(C)c1S(=O)(=O)N(C)C[C@@H]1Oc2ccc(NC(=O)NC(C)C)cc2CC(=O)N([C@@H](C)CO)C[C@H]1C | inactive |
| C[C@H]1CCCCO[C@H](CN(C)C(=O)Nc2ccc(F)cc2)[C@@H](C)CN([C@@H](C)CO)C(=O)c2cc(NC(=O)C3CCCCC3)ccc2O1 | inactive |
| C[C@@H]1CN([C@@H](C)CO)C(=O)Cc2cc(NS(=O)(=O)c3ccc(F)cc3)ccc2O[C@@H]1CN(C)Cc1ccc(-c2ccccc2)cc1 | active |
| Cc1noc(C)c1S(=O)(=O)Nc1ccc2c(c1)CC(=O)N([C@@H](C)CO)C[C@@H](C)[C@@H](CN(C)C(=O)NC1CCCCC1)O2 | inactive |
| C[C@H]1CN([C@@H](C)CO)C(=O)c2c(c3ccccc3n2C)-c2ccccc2CO[C@@H]1CN(C)Cc1ccccc1C(F)(F)F | inactive |
| C[C@@H]1CN([C@@H](C)CO)C(=O)c2cc(NC(=O)Cc3ccccc3)ccc2O[C@@H](C)CCCCO[C@@H]1CN(C)CC1CCCCC1 | inactive |
| C[C@@H]1CN([C@H](C)CO)C(=O)c2cccc(NS(=O)(=O)c3cccs3)c2O[C@@H]1CN(C)S(=O)(=O)c1cn(C)cn1 | inactive |
| O=C1CN(S(=O)(=O)Cc2ccccc2)C[C@H]2[C@@H](c3ccc(C#Cc4cccc(F)c4)cc3)[C@H](CO)N12 | active |
| O=C(Nc1cccc2cccnc12)[C@@H]1[C@H](c2ccc(Br)cc2)CC(=O)N1C(=O)OCc1ccccc1 | inactive |

| Structure (SMILES) | cytotoxicity call |
| --- | --- |
| O=C(CN1CCOCC1)NCC[C@H]1CC[C@H](NS(=O)(=O)c2ccc(F)cc2)[C@H](CO)O1 | inactive |
| C[C@H]1CN([C@@H](C)CO)C(=O)Cc2cc(NC(=O)Nc3cccc4ccccc34)ccc2O[C@@H]1CN(C)Cc1ccc(Oc2ccccc2)cc1 | inactive |
| Cc1ccccc1S(=O)(=O)N1C[C@H](O)COC[C@H]2O[C@H](CC(=O)N3CCC(Cc4ccccc4)CC3)CC[C@@H]21 | active |
| C[C@@H]1CN([C@@H](C)CO)C(=O)c2cccc(NC(=O)Nc3ccc(C(F)(F)F)cc3)c2O[C@@H]1CN(C)S(=O)(=O)c1ccc(Cl)cc1 | inactive |
| COc1ccc(-c2cnc3c(c2)C(=O)N([C@@H](C)CO)C[C@H](C)[C@@H](CN(C)C(=O)C2CCOCC2)O3)cc1 | inactive |
| O=C(CCCCCCC(=O)Nc1ccc([C@H]2O[C@@H](CSc3ccccc3)C[C@H](c3ccccc3)O2)cc1)NO | inactive |
| C=CC[C@@H](CC(=O)N[C@H](CO)Cc1ccccc1)C(=O)N[C@H](C)COC(=O)[C@H](CC=C)CC(=O)OC(C)(C)C | inactive |
| C[C@H](CO)N1C[C@H](C)[C@@H](CN(C)S(=O)(=O)c2ccccc2F)Oc2ncc(Br)cc2C1=O | inactive |
| C[C@H](CO)N1C[C@H](C)[C@H](CN(C)Cc2ccc(Oc3ccccc3)cc2)Oc2c(NC(=O)c3nc4ccccc4s3)cccc2C1=O | inactive |
| C[C@@H]1CCCCO[C@H](CN(C)Cc2ccccc2)[C@@H](C)CN([C@@H](C)CO)C(=O)c2cc(NC(=O)Nc3ccc(F)cc3)ccc2O1 | inactive |
| C[C@@H]1CN([C@H](C)CO)C(=O)CCCn2nncc2CO[C@H]1CN(C)S(=O)(=O)c1cn(C)cn1 | inactive |
| Cc1ccc(S(=O)(=O)Nc2ccc3c(c2)CC(=O)N([C@@H](C)CO)C[C@H](C)[C@@H](CN(C)S(=O)(=O)c2ccc(F)cc2)O3)cc1 | inactive |
| C[N+](C)(C)CCCCNC(=O)[C@H]1C[C@H]2C(=O)N[C@@H](CCCC[N+](C)(C)C)C(=O)N2[C@H]1c1cccc(OCCO)c1 | inactive |
| Nc1nc(Cl)nc2c1ncn2[C@H]1C[C@@H](O)[C@@H](CO)O1 | inactive |
| Cc1ccc(S(=O)(=O)Nc2ccc3c(c2)CC(=O)N([C@H](C)CO)C[C@@H](C)[C@@H](CN(C)Cc2ccc(Cl)c(Cl)c2)O3)cc1 | active |
| C[C@@H]1CCCCO[C@H](CN(C)Cc2ccc3c(c2)OCO3)[C@@H](C)CN([C@H](C)CO)C(=O)c2cc(NC(=O)C3CCCCC3)ccc2O1 | active |
| CN(C)C(=O)C[C@H]1CC[C@@H]2[C@H](COc3ccc(NS(=O)(=O)c4cccc(F)c4)cc3C(=O)N2C)O1 | inactive |
| Clc1ccc(-c2onc3cc(-c4ccccc4)ccc23)cc1 | active |
